Bioassay records from PubChem.
Sampled rows, rich in hits. Any-hit rate of the full collection: about 3.3%.
Tb PYK inh: T. brucei pyruvate kinase inhibition | TbPYK enzyme, Kinase-Glo Plus ATP luminescence, 45 min | 410,000 compounds, 0.12% hits | Potency, µM (titrated, usually from 76.8 µM), without a hit: at the highest dose activity, negative = inhibition, usual class: inhibitors; also: nearly all actives have a fitted effect of over 50% in size
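Glycolytic pyruvate kinase of T. brucei was incubated with substrate, test compound and 130 uM ADP for 45 minutes at room temperature. Luminescent Kinase-Glo Plus signal was measured after 10 minutes.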
Sm TGR block: inhibitors of Schistosoma mansoni thioredoxin glutathione reductase. Potency, µM (top dose mostly 114 µM), for the others: top-dose activity change, negative = inhibition, hits mostly inhibitors. Q962Y6. 360,000 compounds, 3% hits. purified TGR, DTNB reduction, TNB absorbance 405 nm; also: nearly all actives have a fitted effect of over 60% in size
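Kinetic colorimetric format: TGR-catalysed, NADPH-driven DTNB reduction monitored via TNB absorbance. Enzyme dispensed at 20 nM; compound exposure 15 min at room temperature before reaction start.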
FBPA Giardia inh: inhibitors of Giardia lamblia fructose-1,6-bisphosphate aldolase. purified Giardia FBPA. Potency, µM (top dose mostly 59.6 µM), without a hit: at the top dose activity, negative = inhibition, actives largely listed as inhibitors. 290,000 compounds, 0.71% hits; also: nearly all actives have a fitted effect of over 55% in size
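Giardia FBPA (40 nM reagent) was preincubated 10 min at RT with compound (up to 57.5 uM final), then substrate plus GAPDH/TPI/NAD/arsenate coupling system with diaphorase/resazurin was added; resorufin fluorescence (525/598 nm) was read after 20 min.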
RE007 growth inh: less growth of the S. pombe RE007 Vpr strain; S. pombe RE007 Vpr strain, BacTiter-Glo ATP luminescence, 24 h; 360,000 compounds, 0.21% hits; Potency, µM (series often up to 92.2 µM), for the others: at the top dose activity change, negative = less growth, most hits filed as inhibitors; AID 651644; active = well fitted falling curve with a large enough effect; inconclusive = small, poorly fitted or top-dose-only effect; inactive = no such curve, though single readings can be large or run the other way; also: nearly all actives have a fitted effect of over 50% in size
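Fission yeast strain RE007, carrying one chromosomally integrated HIV-1 vpr copy, was seeded at OD 0.01 in PMG+AL medium with 23 nL pinned compound. After 24 h at 30 °C and 99% humidity, viability was read by BacTiter-Glo luminescence.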
LmPK inhibitor: inhibitors of Leishmania mexicana pyruvate kinase; purified LmPK, Kinase-Glo ATP luminescence, 1 h; 290,000 compounds, 0.37% hits; Potency, µM (titrated, usually from 57.5 µM), inactives show top-dose activity change, negative = inhibition, hits mostly inhibitors; Q27686
Target sequence (Q27686 whole entry, looked up): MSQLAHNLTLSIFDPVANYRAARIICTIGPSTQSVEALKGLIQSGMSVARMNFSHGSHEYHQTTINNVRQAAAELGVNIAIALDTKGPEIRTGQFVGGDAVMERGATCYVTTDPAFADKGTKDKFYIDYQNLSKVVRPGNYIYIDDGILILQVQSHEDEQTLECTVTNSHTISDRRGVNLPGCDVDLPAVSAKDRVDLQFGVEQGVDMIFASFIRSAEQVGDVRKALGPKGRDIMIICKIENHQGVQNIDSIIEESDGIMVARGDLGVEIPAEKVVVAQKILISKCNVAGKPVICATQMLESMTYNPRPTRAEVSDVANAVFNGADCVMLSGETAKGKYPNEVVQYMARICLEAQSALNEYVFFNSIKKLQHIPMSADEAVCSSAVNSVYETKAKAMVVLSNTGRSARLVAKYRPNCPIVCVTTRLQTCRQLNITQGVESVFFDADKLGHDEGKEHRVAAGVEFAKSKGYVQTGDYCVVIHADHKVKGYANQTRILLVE
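qHTS format; LmPK 0.1 nM; substrates PEP 0.5 mM and ADP 0.1 mM. One-hour room-temperature incubation, then coupled luciferase luminescence; 0.5 nM enzyme wells mark activation.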
The depositor's hits bear a star; ? = inconclusive; . = no result given; [ ] = remark or other dose. Unless noted, calls follow the shape of the dose curve; as a rule, active = well fitted curve in the direction sought with a large enough effect; inconclusive = small, poorly fitted or top-dose-only effect, or another doubt; inactive = no such curve, though single readings can be large; an effect the other way counts as inactive or inconclusive. % is scaled to controls: 0 for no effect and ±100 for the full control effect; potency is read from the fitted curve at half-maximal effect.

SMILES	Tb PYK inh	Sm TGR block	FBPA Giardia inh	RE007 growth inh	LmPK inhibitor
Cc1ccc(/C=c2\sc3nc(-c4ccco4)nn3c2=O)o1	3.6%	8.91µM*	-24.4%	-22.5%	11.3%
COc1ccc(CC(=O)Nc2cc(Cl)ccc2C(=O)O)cc1	-6.0%	-2.7%[57.1 µM]	8.2%	15.4%	0.1%
CC1CCN(CC(=O)NNC(=O)c2cccc(Br)c2)CC1	0.0%	3.8%	.	-3.0%	-6.2%
COC(=O)CCCn1c(C)cc(C(=O)CCl)c1C	3.2%	7.94µM*	-1.5%	25.6%	1.3%
Cc1cc(C)nc(NC=C2C(=O)OC(C)(C)OC2=O)n1	2.5%	2.2%	-0.4%	-9.9%	0.3%
C[C@H](NC(=O)c1ccccc1)C(=O)N1CCN(Cc2ccc3c(c2)OCO3)CC1	-8.2%	.	.	5.6%	.
CC#CCOC(=O)c1c(C)nc2sc3c(c2c1N)CC[C@@H](O)C3	.	.	5.5%	.	.
COc1cc(NC(=O)CSc2nc(-c3ccccc3)no2)cc(OC)c1	6.9%	0.2%	.	.	.
Cc1cc(NC(=O)CCc2ccc(-c3ccccc3)o2)no1	-2.2%	-67.5%	1.7%	6.3%	-7.9%
COc1ccc(-c2cn3c(n2)sc2cc(C(=O)NCCCc4ccccc4)ccc23)cc1	0.0%	11.5%	.	.	.
C=CCN1CC[C@]23c4c5ccc(O)c4OC2C(=O)CC[C@@]3(O)C1C5 (stereo partly specified)	-0.5%	39.8µM*	-1.4%	2.4%	-4.5%
CCCCS(=O)(=O)c1oc(-c2ccc(F)cc2)nc1S(=O)(=O)c1ccc(C)cc1	8.1%	3.16µM*	.	.	.
CCOC(=O)C1CCN(C(=O)Nc2ccc3nc(-c4ccco4)c(-c4ccco4)nc3c2)CC1	?	0.708µM*	?	-21.9%	-6.8%
COc1ccc2c(c1)nc(SCC(=O)c1ccc(Br)s1)n2C	2.3%	31.6µM*	?	-26.7%	-3.6%
Cc1ccc(OCc2ccc(C(=O)Nc3nc4ccccc4n3Cc3ccccc3)o2)c([N+](=O)[O-])c1	2.4%	-6.5%	3.4%	8.1%	-0.3%
C#CCOCCOCCOCCNc1nc(N2CCN(C(=O)C([C@@H](C)CC)n3cc(C(N)CO)nn3)CC2)nc(N2CCN(C(=O)[C@H](CCC(=O)O)n3cc(C(N)Cc4ccc(O)cc4)nn3)CC2)n1 (stereo partly specified)	.	?	-1.8%	.	1.9%
CCOc1ccc(NS(=O)(=O)c2ccc(C(=O)NCC(c3cccs3)N3CCOCC3)cc2)cc1 (stereo unspecified)	-7.2%	-1.0%	.	-22.6%	.
Cc1cccc(NS(=O)(=O)c2cccc3nsnc23)c1	0.9%	-13.9%	-3.9%	10.3%	-3.6%
O=C(O)c1ccc2c(c1)C(=O)N(c1cccc(C(=O)/C=C/c3ccccc3)c1)C2=O	0.2%	25.1µM*	10.8%	-9.3%	4.1%
CCOC(=O)/C=C/C(=O)N1CCc2ccccc21	-9.4%	-11.4%	-0.7%	?	?
O=C(Nc1ccc2c(c1)OCO2)c1ccc2c(c1)OCO2	-3.4%	6.8%	-0.7%	-17.7%	?
O=[N+]([O-])c1cccc(SSc2cccc([N+](=O)[O-])c2)c1	11.2µM*	.	.	?	.
CCCCn1c(N)c(N(CCOC)C(=O)c2cc(-c3ccccc3)nc3ccccc23)c(=O)[nH]c1=O	2.7%	4.3%	.	-0.8%	.
COc1cccc2nc3cc(C)c(C)cc3nc12	?	-30.3%	?	2.82µM*	12.6µM*
CC(=O)NN1C(=O)/C(=C/c2ccc(Br)o2)SC1=S	?	25.1µM*	?	0.3%	21.0%
SMILES	Tb PYK inh	Sm TGR block	FBPA Giardia inh	RE007 growth inh	LmPK inhibitor
CSc1nc(N)nc2c1ncn2CC(=O)Nc1ccc(C)c(C)c1	0.0%	.	.	3.6%	.
Cc1cc(/C=C2\SC(=O)NC2=O)c(C)n1-c1ccc(N2CCOCC2)cc1	0.1%	-15.5%	-12.9%	3.9%	5.2%
COc1ccc(C)cc1C(=O)CCC(=O)Nc1ccccc1N1CCOCC1	1.1%	22.4µM*	-2.8%	-0.7%	-13.2%
CC(=O)O[C@H]1CC[C@H]2[C@@H]3CCC4=CC(=O)CCC4=C3C=C[C@]12C	3.5%	.	.	.	.
O=C(O)c1cccc(N2C(=O)c3ccc(C(=O)c4cccc([N+](=O)[O-])c4)cc3C2=O)c1	-7.0%	50.1µM*	5.9%	9.9%	1.7%
CNC(=O)c1c(NC(=O)c2ccco2)sc2c1CCC2	-9.4%	31.6µM*	.	-16.3%	2.8%
CC/C(=N\NC(=O)Nc1ccccc1)c1ccccc1	1.1%	-2.9%	3.2%	9.3%	0.6%
Cc1ccc(NC(=O)c2noc(C(C)C)c2[N+](=O)[O-])cc1	3.8%	39.8µM*	-9.6%	-4.4%	1.7%
COc1ccc(Br)cc1/C=c1\sc2nc(-c3ccco3)nn2c1=O	-13.5%	12.6µM*	-4.6%	6.1%	9.4%
O=C(COc1ccccc1)N(Cc1cccnc1)c1nc2ccc(F)cc2s1	-5.5%	1.7%	.	.	.
O=C(Cc1ccccc1)NNC(=O)Nc1ccccc1	-3.9%	6.8%	3.8%	2.0%	7.4%
CCC(C)S(=O)(=O)c1oc(-c2ccc(F)cc2)nc1S(=O)(=O)c1ccc(F)cc1 (stereo unspecified)	3.8%	5.62µM*	.	.	.
CC(C)NC(=O)COC(=O)c1cccc(NS(=O)(=O)/C=C/c2ccccc2)c1	-20.5%	-8.2%	8.9%	-6.7%	1.9%
CC(=O)/C(=C/c1ccccc1)C(=O)Nc1ccccc1C	-10.0%	44.7µM*	-1.0%	-0.2%	1.1%
CCOP(=O)(Cc1ccc(C(C)(C)CC(C)=O)o1)OCC	-1.7%	15.8µM*	-1.3%	12.6%	2.8%
COC(=O)Nc1c(-c2ccccc2)nc2ccccn12	0.1%	-0.6%	-3.7%	-4.7%	-5.7%
CCOc1ccc(N(CC(=O)NCc2ccc(F)cc2)S(=O)(=O)c2c(C)noc2C)cc1	2.7%	-23.1%	2.2%	-2.6%	12.2%
Cc1ccc(-c2ccc(CCC(=O)O)o2)cc1	?	12.6µM*	12.9%	-14.2%	-4.3%
COC(=O)C1=C(N)OC2=C(C(=O)CCC2)C1c1cccs1 (stereo unspecified)	-3.4%	-0.5%	-27.5%	16.9%	3.3%
CC[n+]1c(C)sc2c3ccsc3ccc21	3.98µM*	10.3%	-8.3%	1.8%	-9.5%
COc1ccc(NC(=S)NC(=O)c2ccccc2)cn1	-3.6%	35.5µM*	?	-8.8%	-0.6%
Cc1oc(-c2ccccc2F)nc1CS(=O)(=O)CC(=O)N1CCCCCC1	4.3%	11.2µM*	-0.2%	-2.6%	-5.1%
CC(=O)c1ccc(S(=O)(=O)Nc2ccc(C(=O)NCC(c3cccs3)N3CCOCC3)cc2)cc1 (stereo unspecified)	-3.3%	14.1µM*	.	-12.3%	.
COC(=O)/C(C(C)=O)=C(\C=C\N(C)C)N(C)C	22.7%	-17.1%	-2.7%	4.0%	6.2%
COC(=O)c1cc(C)nc(Sc2ccccc2N)n1	8.91µM*	2.5%	-8.6%	-13.1%	21.8%
